G9a block – inhibitors of human histone lysine methyltransferase G9a; G9a H3K9 monomethylation, AlphaScreen, 2 h; Q96KQ7; AID 504332; Potency, µM (series often up to 102 µM), for the others: top-dose activity, negative = inhibition, hits mostly inhibitors; 8.8% of 350,000 active; also: potency is read from the fitted curve at half-maximal effect; % is scaled to controls: 0 for no effect and ±100 for the full control effect; nearly all actives have a fitted effect of over 75% in size
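Chemiluminescent proximity detection of H3K9 monomethylation, read after 10 min bead incubation in the dark. Reaction: 20 nM G9a, 500 nM biotin-H3K9 peptide, 20 uM SAM cofactor, 2 h, room temperature, following 15 min enzyme-compound preincubation.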
JMJD2A Tudor inh – JMJD2A Tudor domain (human) inhibition; 4.4% of 390,000 active; O75164; Potency, µM (titrated, usually from 114 µM), without a hit: at the highest dose activity change, negative = inhibition, usual class: inhibitors; AID 504339; AlphaScreen JMJD2A-Tudor / H3K4me3 peptide binding; also: potency is read from the fitted curve at half-maximal effect; % is scaled to controls: 0 for no effect and ±100 for the full control effect; nearly all actives have a fitted effect of over 50% in size
Six1-Eya2 blk – blocks human Six1 binding to Eya2; Q15475+O00167; AlphaScreen GST-Six1/His-Eya2 binding, biochemical; active compounds read low; activity change, % (no concentration beside the values); 0.56% of 360,000 active; in the data active = activity change below about -65%; inconclusive = mostly about -30% to -63%; also: % is scaled to controls: 0 for no effect and ±100 for the full control effect
Target sequence (O00167 whole entry, looked up): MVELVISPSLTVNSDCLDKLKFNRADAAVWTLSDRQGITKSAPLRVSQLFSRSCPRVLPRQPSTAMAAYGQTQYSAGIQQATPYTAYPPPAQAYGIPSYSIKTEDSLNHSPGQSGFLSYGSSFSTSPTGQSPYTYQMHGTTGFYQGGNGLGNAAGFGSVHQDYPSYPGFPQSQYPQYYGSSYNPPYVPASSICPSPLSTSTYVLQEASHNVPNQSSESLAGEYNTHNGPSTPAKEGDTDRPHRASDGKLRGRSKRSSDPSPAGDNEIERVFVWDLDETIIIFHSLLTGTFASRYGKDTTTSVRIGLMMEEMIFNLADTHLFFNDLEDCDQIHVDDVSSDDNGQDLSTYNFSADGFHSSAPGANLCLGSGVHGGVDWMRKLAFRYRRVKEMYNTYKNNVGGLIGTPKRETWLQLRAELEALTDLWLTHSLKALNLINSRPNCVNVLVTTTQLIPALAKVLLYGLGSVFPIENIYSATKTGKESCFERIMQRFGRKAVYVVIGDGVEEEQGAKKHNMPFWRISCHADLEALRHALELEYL
Target sequence (Q15475 whole entry, looked up): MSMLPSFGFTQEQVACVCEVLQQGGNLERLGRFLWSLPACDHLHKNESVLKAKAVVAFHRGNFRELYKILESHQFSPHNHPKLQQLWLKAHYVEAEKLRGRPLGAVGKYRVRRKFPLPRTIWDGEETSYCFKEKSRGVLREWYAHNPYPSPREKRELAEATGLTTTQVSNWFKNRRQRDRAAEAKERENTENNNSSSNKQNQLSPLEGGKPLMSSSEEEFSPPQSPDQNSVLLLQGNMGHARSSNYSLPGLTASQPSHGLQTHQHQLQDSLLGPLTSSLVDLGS
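Six1/Eya2 binding was read as AlphaScreen signal after compounds were pinned into GST-Six1 plus His-tagged Eya2 (5X stock 250/500 nM) in pH 8.0 Tris/NaCl/TCEP buffer, beads added, then incubated 1 h, 37 C, dark.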
CtBP-E1A inh – blocks the CtBP interaction with E1A; activity change, % (test concentration not listed); AID 651724; AlphaScreen GST-E1A/His-CtBP binding, 1536-well; active compounds read low; 0.49% of 340,000 active; in the data active = activity change below about -65%; inconclusive = mostly about -30% to -63%; also: % is scaled to controls: 0 for no effect and ±100 for the full control effect
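Homogeneous bead-based format: GST-tagged E1A captured on glutathione donor beads, His-tagged CtBP on nickel acceptor beads; compounds precede bead addition by 2 h at 37 °C.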
BAZ2B block – BAZ2B (human) inhibition | AlphaScreen BAZ2B-H3K14Ac peptide displacement | Potency, µM (doses to about 114 µM), for the others: top-dose activity change, negative = inhibition, most hits filed as inhibitors | 4.4% of 360,000 active; also: potency is read from the fitted curve at half-maximal effect; % is scaled to controls: 0 for no effect and ±100 for the full control effect; nearly all actives have a fitted effect of over 60% in size
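AlphaScreen displacement of biotin-H3(5-23)K14Ac peptide (50 nM final) from BAZ2B (50 nM final) in PBS pH 7.4, 0.01% Tween-20; complex preformed 30 min RT, then compounds (top 110 uM) 30 min RT, beads 20 min dark.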
HP1b binding inh – blocks HP1-beta chromodomain binding to methylated histone tails; Potency, µM (series often up to 114 µM), for inactives: top-dose activity change, negative = inhibition, actives largely listed as inhibitors; P83916; AlphaScreen HP1-beta / biotin-H3K9me3 peptide binding; 0.56% of 390,000 active; also: potency is read from the fitted curve at half-maximal effect; nearly all actives have a fitted effect of over 70% in size
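Compound inhibition of the preformed complex between 50 nM HP1-beta and 50 nM biotinylated H3K9me3 peptide was read by AlphaScreen. Buffer was PBS pH 7.4 with 0.01% Tween-20. Incubations ran 30 min at room temperature, with 10 ug/mL donor/acceptor beads.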
The depositor's hits bear a star; u = inconclusive; x = no result given; ! = repeats disagree; [ ] = dose if it differs, or a comment. Rows were chosen to be rich in hits. Some 10% of all compounds tested hit in one or more screens of this group. Unless noted, calls follow the shape of the dose curve; as a rule, active = well fitted inhibition curve with a large enough effect; inconclusive = small, poorly fitted or top-dose-only effect; inactive = no such curve, though single readings can be large or run the other way.

SMILES	G9a block	JMJD2A Tudor inh	Six1-Eya2 blk	CtBP-E1A inh	BAZ2B block	HP1b binding inh
O=c1c2c3n(c(=S)nc2[nH]n1-c1ccccc1)CCCCC3	50.1µM*	-14.3%	-18.0	-26.0	u	17.0%
CCN(c1ccccc1)c1nc(=O)c2cccnc2s1	35.5µM*	-0.7%	1.3	4.7	-13.9%	20.5%
Cc1nc(NC(=S)NC(=O)c2ccco2)sc1C(=O)N(C)C	39.8µM*	-12.0%	14.5	7.4	-1.0%	28.3%
C=CCn1c(-c2cc(OC)cc(OC)c2)n[nH]c1=S	u	31.6µM*	-1.6	-0.5	12.9%	26.1%
O=C(CN1CCN(c2ncc(C(F)(F)F)cc2Cl)CC1)N1CCN(c2ncc(C(F)(F)F)cc2Cl)CC1	50.1µM*	-14.2%	2.0	-2.2	3.2%	18.1%
Cc1ccc(-c2cc(NC(=O)C(C)Oc3ccc(C)c(C)c3)on2)cc1 (stereo unspecified)	40.2%[59 µM]	-5.6%	x	x	45.3%	101.5%
Cc1cc(Br)ccc1NC(=O)C1(S(=O)(=O)c2ccc(Cl)cc2)CC1	14.1%[59 µM]	35.8%	x	x	42.4%	88.5%
Oc1ccc(O)c(-c2cnns2)c1	u	3.16µM*	-2.5	-1.0	-6.6%	8.91µM*
O=C(NCc1ccccc1)c1ccc(N2CCC3(CC2)CC(c2ccccc2)=NO3)c([N+](=O)[O-])c1	x	-28.7%	-14.1	-13.3	-8.7%	2.7%
CCCCn1c(SCC(=O)c2ccc(O)c(O)c2)nc2ccsc2c1=O	7.3%[59 µM]	u	-11.5	-3.5	u	u
CCOc1ccccc1NC(=O)CN1C(=O)COc2ccc(S(=O)(=O)N3CCOCC3)cc21	2.4%[59 µM]	15.8µM*!	4.3	-12.5	-8.3%	8.8%
CN(C)c1ccc(NC(=O)c2cccc(N3C(=O)C4C5C=CC(C5)C4C3=O)c2)cc1 (stereo unspecified)	10µM*	-24.8%	-10.9	-8.6	-33.8%	-20.1%
CCCn1cnnc1CNC(=O)[C@H]1O[C@@H](n2cnc3c(N)ncnc32)[C@H](O)[C@@H]1O	x	x	6.8	6.7	x	x
Cc1ccc(NC(=O)c2cc3ccccc3cc2O)cc1	7.9%	-12.7%	11.1	8.2	-16.9%	22.7%
CC(=O)c1cc(-c2ccccc2)n(CCC(=O)NC2CCCC2)c1C	3.5%	-17.8%	-0.3	0.9	50.1µM*	6.2%
COCCCNC(=S)NNC(=S)Nc1ccc(OC)cc1	x	1.78µM*	-0.3	x	-16.7%	u
Cc1ccc(C2C=C(c3ccccc3)Nc3nc(NS(=O)(=O)c4ccc(C)cc4)nn32)cc1 (stereo unspecified)	-8.9%[59 µM]	-7.9%	x	x	-0.3%	70.6%
CNc1nc(CC(C)=O)ns1	79.4µM*	-15.9%	4.9	1.9	-19.9%	23.0%
O=C(CN1C(=O)C2CC=CCC2C1=O)N1CCN(S(=O)(=O)c2ccccc2)CC1 (stereo unspecified)	x	2.6%	-0.5	10.5	x	32.8%
COC(C(=O)N/N=C(\C)c1ccc(O)cc1)c1ccccc1 (stereo unspecified)	8.8%[59 µM]	-5.0%	-5.1	2.0	4.9%	57.5%
Cc1cc(/C=C2/NC(=O)NC2=O)c(C)n1C	u	-22.2%	-20.0	-1.7	-16.5%	-5.6%
N#CCSc1nnc(COc2ccc3ccccc3c2)o1	u	11.8%[57.1 µM]	8.2	-1.8	0.1%	20.6%
COC(=O)/C=C1\N/C(=N\c2nc(C)cc(C)n2)N(c2ccc(Cl)cc2)C1=O	x	20µM*	0.0	1.2	-8.2%	7.6%
O=C(Cc1ccc(NC(=O)N2CCCCc3ccccc32)cc1)NCc1ccccc1	-3.2%[59 µM]	-16.7%	x	x	5.0%	38.1%
CCN(CC)c1ccc(SS(=O)(=O)O)cc1	5.01µM*	56.2µM*	u	-4.8	u	-22.4%
SMILES	G9a block	JMJD2A Tudor inh	Six1-Eya2 blk	CtBP-E1A inh	BAZ2B block	HP1b binding inh
O=C(Nc1ccc2c(c1)OCCO2)C(c1ccccc1)n1c(=O)c(-c2cc3ccccc3[nH]2)nc2ccccc21 (stereo unspecified)	x	x	46.6	15.7	x	x
Fc1ccc2[nH]c(-c3cccs3)cc2c1	5.0%[59 µM]	-10.1%	x	x	-5.4%	11.9%
O=[N+]([O-])c1cc(Cl)cc(C2=NCCN2)c1	35.5µM*	-17.9%	-12.7	-2.5	3.9%	2.0%
Oc1ccc(/C=N/N2CCN(C3c4ccccc4-c4ccccc43)CC2)c(O)c1	39.8µM*	39.8µM*	u	-27.3	u	u
CN(c1nnc(N)s1)C1CCCCC1	39.8µM*	-1.4%	0.0	2.7	-1.5%	41.0%
Cc1ccc(CNC(=O)CCNC(=O)Cn2ccc3ccccc3c2=O)o1	-7.9%[2.33 µM]	-3.2%	-2.9	-2.9	-4.4%	39.7%
O=C(CSc1ccc2nnc(-c3ccc(Cl)cc3)n2n1)N1CCc2ccccc21	7.94µM*	-5.0%	2.5	-6.5	-4.2%	47.2%
COc1ccc2c(c1)O/C(=C\c1ccco1)C2=O	x	u	10.1	3.0	14.1µM*	u
COc1ccc(Cl)c(NC(=O)C/C(C)=N/NC(=O)CCc2ccccc2)c1	-3.8%	-9.5%	-18.4	-10.9	-5.4%	40.2%
Cc1cccn2c(=O)cc(COc3ccc(NC(=O)COc4ccc(F)cc4)cc3)nc12	46.5%[59 µM]	5.5%	x	x	13.2%	30.5%[57 µM]
COc1ccc(N2C(=O)CC(Sc3nnc(-c4ccccc4F)n3C)C2=O)cc1 (stereo unspecified)	11.2µM*	-22.1%	3.7	1.5	-9.4%	-12.7%
COc1ccc(Nc2cc(C(=O)NCCCN3CCN(c4ccc(OC)cc4)CC3)c3ccccc3n2)cc1	11.2µM*	22.4µM*	x	x	14.1µM*	u
O=C(NNC(=S)Nc1ccc(Cl)cc1)c1cccs1	25.1µM*	-27.4%	0.0	x	-3.8%	16.5%
CC(C)n1c(S(=O)(=O)O)nc2ccccc21	44.7µM*	-3.1%	-4.0	11.1	-17.7%	34.5%
COc1ccc(CNC(=O)C2=CC(c3cccc(OC)c3)=NS(=O)(=O)N2C)cc1	-9.1%[59 µM]	u	x	x	-31.3%	20.3%
CCOC(=O)C(C)On1c(-c2cccc(Cl)c2)nc2ccc([N+](=O)[O-])cc21 (stereo unspecified)	-11.4%[59 µM]	-25.2%	-28.3	-9.6	u	1.6%
CC(=O)N(c1ccc(Cl)cc1)C1SC(=O)N(c2ccccc2)C1=O (stereo unspecified)	x	-12.9%	x	x	x	33.7%
CCOc1ccccc1CN1CCc2nc(Nc3ccc4c(c3)OCCO4)ncc2C1	u	56.2µM*	x	x	39.8µM*	u
CC(=O)OC1C2CCC1C([N+]1(C)CCCCC1)CC2 (stereo unspecified)	31.6µM*	25.1µM*	0.5	-18.4	-25.6%	70.8µM*
c1ccc(-c2cccc(-c3ccccn3)n2)nc1	-11.1%	20µM*	-91.4*	-101.4*	17.8µM*	30.9%
CCN1CCN(c2ncnc3c2nnn3Cc2ccccc2)CC1	39.8µM*	-13.2%	-1.4	-0.4	-0.3%	17.0%
CCOc1ccccc1NC(=O)C1CCN(S(=O)(=O)c2ccc(OC)c(OC)c2)CC1	39.8µM*	-19.7%	-2.9	8.5	-2.9%	24.9%
Cc1cc(Cl)ccc1NC(=O)C1CCCN(c2nnc(C)c3c(C)n(-c4ccccc4)nc23)C1 (stereo unspecified)	u	-19.0%	x	x	-5.9%	-0.1%
